Compounds without any hit were thinned out: in the full panel of roughly 83,000, 20% have a hit.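 The test compound was applied at a single concentration to cells in 96-well plates for 48 hours, and percent growth was recorded.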 Activity calls are given as the source filed them. How the source made its calls: active means growth percent below 10; inactive means the rest.
How the values were obtained:
Assay in all cases: NCI-60 one-dose screen, 48 h (100 = growth as untreated, 0 = no growth, -100 = all killed)
Conditions in all cases: 10 µM
[1] = system: T-47D breast
[2] = system: BT-549 breast
[3] = system: MDA-MB-435 melanoma
[4] = system: SW-620 colon
[5] = system: MCF7 breast
[6] = system: HCT-116 colon
[7] = system: HCC-2998 colon
[8] = system: KM12 colon
[9] = system: MDA-MB-468 breast

Measured: growth

O=C(CS(=O)(=O)c1oc(-c2ccc(Cl)cc2)nc1S(=O)(=O)c1ccccc1)N1CCCC1
inactive: [7] 21.8% | [8] 61.7%
active: [1] -66.9% | [2] -3.43% | [3] -41.8% | [4] -70.1% | [5] -70.1% | [6] 0.106% | [9] -90.5%

Cc1ccc(-c2cc(C(=O)N=Nc3c(O)[nH]c4ccc(Br)cc34)c3ccccc3n2)cc1
inactive: [1] 75.2% | [2] 86.3% | [3] 45.1% | [4] 34.1% | [5] 28.5% | [6] 27.4% | [7] 45.5% | [8] 49.1% | [9] 31.2%

COc1ccc(-c2cc(C(=O)N=Nc3c(O)[nH]c4ccc(F)cc34)c3ccccc3n2)cc1
inactive: [1] 75.9% | [2] 86.3% | [3] 65.2% | [4] 41.1% | [5] 23.6% | [6] 39.7% | [7] 91.1% | [8] 81.3% | [9] 44.2%

O=C(Cn1nc(-c2ccccc2)ccc1=O)NNC(=S)NC1CCCCC1
inactive: [1] 82% | [2] 111% | [3] 110% | [4] 113% | [5] 99.4% | [6] 112% | [7] 114% | [8] 109% | [9] 103%

COC1=C[C@]23CCC(=O)N2CCc2cc4c(cc2[C@@H]3[C@@H]1OC(=O)CCCC(C)C)OCO4
inactive: [1] 68.3% | [2] 85.4% | [3] 74.1% | [4] 63% | [6] 19.2% | [7] 21.8% | [8] 48.7%
active: [5] 1.77% | [9] 6.02%

Cc1ccc(C(=O)NCCCNc2nc(Nc3ccc(N4CCN(C)CC4)cc3)nc3ccsc23)cc1
inactive: [2] 65.4% | [3] 43.9% | [4] 31.6% | [5] 16.6% | [7] 43.7% | [8] 37.2% | [9] 45.4%
active: [1] 4.51% | [6] 9.28%

CN1C/C(=C\c2ccc(O)cc2O)c2[o+]c3cc(O)ccc3cc2C1
active: [1] 3.02% | [9] -16.3%
inactive: [2] 39.8% | [3] 20.4% | [4] 23.1% | [5] 11% | [6] 16.4% | [7] 25.2% | [8] 25%

COc1cc(Cn2c(C(F)(F)F)cc3c(Cl)ncnc32)ccn1
inactive: [1] 66.5% | [8] 30.8%
active: [2] -15.9% | [3] -0.488% | [4] 4.9% | [5] 7.67% | [6] -23.4% | [7] -95.6% | [9] -80.9%

N#Cc1ccc(-c2nn(-c3ccc(C(=O)O)cc3)cc2CNc2cc(Cl)cc(Cl)c2)cc1
active: [2] -1.57% | [7] 9.16%
inactive: [1] 25.9% | [3] 40.1% | [4] 49.2% | [5] 27.3% | [6] 12.5% | [8] 18.6% | [9] 43.4%

C/C(=N\N=C\c1ccc(Cl)c([N+](=O)[O-])c1)c1ccc2c(c1)Nc1ccccc1S2
active: [4] 6.06% | [5] 6.3% | [7] 8.71% | [9] -29.3%
inactive: [1] 41.3% | [2] 58.4% | [3] 49.9% | [6] 19.4% | [8] 29.4%

COc1ccc(-c2cc(C(=O)N=Nc3c(O)[nH]c4ccccc34)c3ccccc3n2)cc1
inactive: [1] 12.1% | [2] 72.9%
active: [3] 0.986% | [4] -30.2% | [5] -49.6% | [6] -43.3% | [7] -16.4% | [8] -11.1% | [9] -31.7%

C=C1CCC2C3(C)COC(c4c(F)cccc4F)OC3CCC2(C)C1C/C=C1/C(=O)OCC1O (stereo unspecified)
active: [1] 1.57% | [2] -78.4% | [3] -9.65% | [4] -41.4% | [5] -12.6% | [6] -59.2% | [7] -65% | [8] -67.5% | [9] -24%

Cc1ccn2c(C(=O)c3ccccc3)cc(-c3cc(-c4ccc(N(C)C)cc4)c(C#N)c(N)n3)c2c1
inactive: [1] 63.6% | [2] 58.1% | [3] 78.8% | [4] 69.7% | [5] 54.3% | [6] 63.4% | [7] 92% | [8] 74% | [9] 50.7%

O=C1Nc2cc(-c3ccc(NC(=O)c4cccs4)cc3)ccc2/C1=C/c1ccc[nH]1
inactive: [1] 22.2% | [2] 91.7% | [3] 102% | [4] 60.3% | [6] 53.3% | [7] 79.5% | [8] 39.3%
active: [5] -12.7% | [9] -19.7%

O/N=C(\CSc1nnc(-c2c[nH]c3ccccc23)n1-c1ccccc1)c1ccc(Cl)cc1
inactive: [7] 17% | [8] 21.4%
active: [1] 3.91% | [2] -66.7% | [3] -99.8% | [4] -37% | [5] 3.27% | [6] 0.742% | [9] -85.1%

C=C(c1ccc(OC)c(N)c1)c1cc(C)nc2ccccc12
active: [3] -48.9% | [5] 9.03% | [6] 8.49% | [9] -16.3%
inactive: [1] 62.6% | [2] 64.8% | [4] 18.4% | [7] 11.4% | [8] 10.5%

COc1ccc(CN2[C@H](C(=O)NCc3ccc(C(=O)NO)cc3)Cc3c([nH]c4ccccc34)[C@H]2C2CC2)cc1
inactive: [1] 40.4% | [2] 58.6% | [3] 18.1% | [4] 30.9% | [5] 36.8% | [6] 23% | [7] 33% | [8] 44.7%
active: [9] 3.8%

O=C(CNc1nc(-c2ccccc2)cs1)Nc1ccc(Cl)cc1[N+](=O)[O-]
active: [1] -32.6% | [2] -46.6% | [3] -5.51% | [4] -60.6% | [5] -59.3% | [6] -22.8% | [7] -93.4% | [8] -0.339% | [9] -34.9%

Cc1cc2nc3c4ccccc4n(CCO)c3nc2cc1C
inactive: [1] 73.5% | [2] 78.7% | [3] 94.6% | [4] 75.5% | [5] 52.1% | [6] 34.4% | [7] 123% | [8] 92.2% | [9] 74.4%

Source: PubChem BioAssay (NCI)
